Unmarked numbers belong to inactive results. The source made the active and inactive calls. Calls follow the shape of the dose curve; as a rule, active = well fitted curve in the direction sought with a large enough effect in the repeat runs; inconclusive = weak or mixed curves; inactive = flat fitted curve, though single readings scatter.
Test: qHTS assay to test for compound auto fluorescence at 590 nm (red) in HEK293 cell free culture (AID 720683)
Details: cell-free medium autofluorescence, Ex540/Em590 red; series mostly up to 46 µM; fluorescence, % of fluorescent control: at the top concentration
How it was run: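 Red-channel autofluorescence of compounds in culture medium (DMEM, 10% FBS), no cells, measured at 540/590 nm. Rose Bengal sodium is the reference fluorophore for equivalence.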
For FCOC(C(F)(F)F)C(F)(F)F, the “fluorescence, % of fluorescent control” value was 0.31%.
In the case of CCN(CC)CCOc1ccc2nc(N(C)C)sc2c1, the “fluorescence, % of fluorescent control” value is reported as 0.307%.
In the case of COc1cc(-c2ccc(-[n+]3nc(-c4ccccc4)nn3-c3ccc([N+](=O)[O-])cc3)c(OC)c2)ccc1-[n+]1nc(-c2ccccc2)nn1-c1ccc([N+](=O)[O-])cc1, the “fluorescence, % of fluorescent control” value is reported as -0.695%.
For COC(=O)[C@H]1[C@H]2C[C@@H]3c4[nH]c5ccccc5c4CCN3C[C@H]2C[C@@H](OC(=O)c2cc(OC)c(OC)c(OC)c2)[C@@H]1OC, the Potency was “inactive”.

Test: qHTS assay to test for compound auto fluorescence at 590 nm (red) in HepG2 cell free culture (AID 720684)
Details: cell-free medium autofluorescence, red 540/590 nm; series mostly up to 46 µM; fluorescence, % of Rose Bengal: at the top concentration
How it was run: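 Plate contents were MEM with 10% FBS plus test compound or DMSO, no cells. Fluorescence was recorded with 540 nm excitation and 590 nm emission.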
In the case of CCCCCC(O)/C=C/C=O (stereo not drawn), the “fluorescence, % of Rose Bengal” value is reported as -0.141%.
In the case of O=C(Cn1c(=O)sc2ccc(Cl)cc21)N1CCN(CCO)CC1, the “fluorescence, % of Rose Bengal” value is reported as 0.252%.
In the case of COc1ccc2c(c1)OC(C)(C)C(c1ccccc1)C2c1ccc(OCCN2CCCC2)cc1 (stereo not drawn), the “fluorescence, % of Rose Bengal” value is reported as -0.0059%.
With CCCCCCOc1ccc(C(=N)N(CCCC)CCCC)c2ccccc12 the “fluorescence, % of Rose Bengal” value was 0.0055%.
For C[C@H](N)C(=O)N[C@@H](C)P(=O)(O)O, the “fluorescence, % of Rose Bengal” value was 0.0059%.
In the case of OC[C@H]1OC([S-])[C@H](O)[C@@H](O)[C@@H]1O.[Au+] (stereo partly drawn), the “fluorescence, % of Rose Bengal” value is reported as -0.195%.
For CC[C@@H](C(=O)[C@@H](C)[C@@H](O)[C@H](C)[C@@H]1O[C@@H]([C@@H](CC)C(=O)O)CC[C@@H]1C)[C@H]1O[C@]2(C=C[C@@H](O)[C@]3(CC[C@@](C)([C@H]4CC[C@](O)(CC)[C@H](C)O4)O3)O2)[C@H](C)C[C@@H]1C, the “fluorescence, % of Rose Bengal” value was 0.513%.
For C=C1CC[C@H](O)CC1=C/C=C1\CCC[C@]2(C)[C@@H]([C@H](C)CCCC(C)(C)O)CC[C@@H]12, the “fluorescence, % of Rose Bengal” value was -0.0248%.
For O=C(COc1ccc(Cl)cc1)OCCNC12CC3CC(CC(C3)C1)C2, the “fluorescence, % of Rose Bengal” value was -0.194%.
With CCOC(=O)Oc1c(OC)cc(C(=O)O[C@@H]2C[C@@H]3CN4CCc5c([nH]c6cc(OC)ccc56)[C@H]4C[C@@H]3[C@H](C(=O)OC)[C@H]2OC)cc1OC the “fluorescence, % of Rose Bengal” value was 0.0443% [at 18.6 µM].
With Nc1nc2[nH]cc(CCc3ccc(C(=O)N[C@@H](CCC(=O)O)C(=O)O)cc3)c2c(=O)[nH]1 the “fluorescence, % of Rose Bengal” value was 0.0064%.
With CC(CC(c1ccccc1)c1ccccc1)NC(C)(C)C (stereo not drawn) the “fluorescence, % of Rose Bengal” value was 0.0368%.
For NC[C@@H]1O[C@H](O[C@H]2[C@@H](O)[C@H](O[C@@H]3[C@@H](O)[C@H](N)C[C@H](N)[C@H]3O[C@H]3O[C@H](CN)[C@@H](O)[C@H](O)[C@H]3N)O[C@@H]2CO)[C@H](N)[C@@H](O)[C@@H]1O, the “fluorescence, % of Rose Bengal” value was -0.0282%.
For OC1OC[C@@H](O)[C@H](O)[C@@H]1O (stereo partly drawn), the “fluorescence, % of Rose Bengal” value was -0.0367%.
In the case of CCN(CC)c1ccc(C(=C2C=CC(=[N+](CC)CC)C=C2)c2ccccc2)cc1, the “fluorescence, % of Rose Bengal” value is reported as 0.0176%.
For CC(CCc1ccc(O)cc1)NCC(O)c1ccc(O)cc1 (stereo not drawn), the “fluorescence, % of Rose Bengal” value was 0.412%.
For CC(=O)Nc1c(I)c(C(=O)O)c(I)c(N(C)C(C)=O)c1I, the “fluorescence, % of Rose Bengal” value was -0.0089%.
For C[C@]12C=CC(=O)N[C@@H]1CC[C@@H]1[C@@H]2CC[C@]2(C)[C@@H](C(=O)Nc3cc(C(F)(F)F)ccc3C(F)(F)F)CC[C@@H]12, the “fluorescence, % of Rose Bengal” value was 0.0056%.
In the case of CCC(Oc1ccccc1)C(=O)N[C@@H]1C(=O)N2[C@@H]1SC(C)(C)[C@@H]2C(=O)O (stereo partly drawn), the “fluorescence, % of Rose Bengal” value is reported as 0.121%.
In the case of COc1c(O[C@@H]2O[C@H](CO)[C@@H](O)[C@H](O)[C@H]2O)cc2c(c1OC)-c1ccc(SC)c(=O)cc1[C@@H](NC(C)=O)CC2, the “fluorescence, % of Rose Bengal” value is reported as -0.0166% [at 18.6 µM].
For CC[C@@H]1/C=C(\C)C[C@H](C)C[C@H](OC)[C@H]2O[C@@](O)(C(=O)C(=O)N3CCCC[C@H]3C(=O)O[C@H](/C(C)=C/[C@@H]3CC[C@@H](Cl)[C@H](OC)C3)[C@H](C)[C@@H](O)CC1=O)[C@H](C)C[C@@H]2OC, the “fluorescence, % of Rose Bengal” value was -0.0233%.
For C[C@H](O)[C@H](O)[C@H]1CNc2nc(N)[nH]c(=O)c2N1, the “fluorescence, % of Rose Bengal” value was 0.672%.
With COc1ccc(C[C@H](N)C(=O)N[C@H]2[C@@H](O)[C@H](n3cnc4c(N(C)C)ncnc43)O[C@@H]2CO)cc1 the “fluorescence, % of Rose Bengal” value was -0.0088%.
For O=C(NNCNNC(=O)c1ccncc1)c1ccncc1, the “fluorescence, % of Rose Bengal” value was -0.109%.
In the case of CC(O)[C@H]1CC[C@H]2[C@@H]3CC[C@@H]4C[C@@H](O)CC[C@]4(C)[C@H]3CC[C@]12C (stereo partly drawn), the “fluorescence, % of Rose Bengal” value is reported as -0.244%.
For CCCCc1cc2c(=O)c(C(=O)OC)c[nH]c2cc1OCc1ccccc1, the “fluorescence, % of Rose Bengal” value was -0.114%.
For C=C[C@]1(C)C[C@@H](OC(=O)CSCCN(CC)CC)[C@]2(C)[C@H](C)CC[C@]3(CCC(=O)[C@H]32)[C@@H](C)[C@@H]1O, the “fluorescence, % of Rose Bengal” value was -0.011%.
For CCCCCCCCCCCCCCCCCC(=O)OCC(C)O (stereo not drawn), the “fluorescence, % of Rose Bengal” value was -0.165%.
With CCCCC[C@H](O)/C=C/[C@@H]1[C@H]2C/C(=C/CCCC(=O)O)O[C@H]2C[C@H]1O the “fluorescence, % of Rose Bengal” value was 0.0407%.
In the case of CCOC(=O)[C@@H](N)CS, the “fluorescence, % of Rose Bengal” value is reported as -0.0662%.
With CC1(C)S[C@@H]2[C@H](NC(=O)C(N)c3ccccc3)C(=O)N2[C@H]1C(=O)OC1OC(=O)c2ccccc21 (stereo partly drawn) the “fluorescence, % of Rose Bengal” value was -0.363% [at 18.6 µM].
In the case of CN1CCc2c(c3ccccc3n2Cc2ccccc2)C1, the “fluorescence, % of Rose Bengal” value is reported as 0.533% [at 18.6 µM].
With CN(C)CCOc1ccccc1Cc1ccccc1 (tested in a mixture with another compound) the “fluorescence, % of Rose Bengal” value was -0.0259%.
In the case of CCOC(=O)c1c[nH]c2cc(OCC(C)C)c(OCC(C)C)cc2c1=O, the “fluorescence, % of Rose Bengal” value is reported as 0.0273%.
For CN(CCO)CC(O)Cn1cnc2c1c(=O)n(C)c(=O)n2C (stereo not drawn) (tested in a mixture with another compound), the “fluorescence, % of Rose Bengal” value was 0.017%.
In the case of FCOC(C(F)(F)F)C(F)(F)F, the “fluorescence, % of Rose Bengal” value is reported as 0.0155%.
For CCN(CC)CCOc1ccc2nc(N(C)C)sc2c1, the “fluorescence, % of Rose Bengal” value was -0.118%.
For COc1cc(-c2ccc(-[n+]3nc(-c4ccccc4)nn3-c3ccc([N+](=O)[O-])cc3)c(OC)c2)ccc1-[n+]1nc(-c2ccccc2)nn1-c1ccc([N+](=O)[O-])cc1, the “fluorescence, % of Rose Bengal” value was 0.0249%.
In the case of COC(=O)[C@H]1[C@H]2C[C@@H]3c4[nH]c5ccccc5c4CCN3C[C@H]2C[C@@H](OC(=O)c2cc(OC)c(OC)c(OC)c2)[C@@H]1OC, the Potency is reported as “inactive”.

From PubChem BioAssay (Tox21)
% is scaled to controls: 0 for no effect and ±100 for the full control effect.
